Screens: PubChem, several laboratories
PABP FP inh – PABP-poly(A) binding inhibition. 290,000 compounds, 1% hits. calls only at 35 µM. P11940. PABP-poly(A) RNA binding, fluorescence polarization;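 also: calls also rest on retests at 20 µM and on dose response follow-up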
MEX-5 binding – C. elegans MEX-5 TCR-2 RNA binding activity | 300,000 compounds, 0.38% hits | AID 1832 | MEX-5/FITC-TCR2 RNA binding, fluorescence polarization; hits give low values | activity score (negative = inhibition of binding), % at 10 µM;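 active = inhibition past about -25% in most replicates, and total fluorescence under double the plate's negative control median, limit read from the data; inconclusive = replicates evenly split on the limit, or fluorescence at least double controls; inactive = too little inhibition in most replicates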;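 also: 0% = DMSO and -100% = 5 µM competing unlabeled TCR2 RNA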
Target sequence (Q9XUB2 whole entry, looked up): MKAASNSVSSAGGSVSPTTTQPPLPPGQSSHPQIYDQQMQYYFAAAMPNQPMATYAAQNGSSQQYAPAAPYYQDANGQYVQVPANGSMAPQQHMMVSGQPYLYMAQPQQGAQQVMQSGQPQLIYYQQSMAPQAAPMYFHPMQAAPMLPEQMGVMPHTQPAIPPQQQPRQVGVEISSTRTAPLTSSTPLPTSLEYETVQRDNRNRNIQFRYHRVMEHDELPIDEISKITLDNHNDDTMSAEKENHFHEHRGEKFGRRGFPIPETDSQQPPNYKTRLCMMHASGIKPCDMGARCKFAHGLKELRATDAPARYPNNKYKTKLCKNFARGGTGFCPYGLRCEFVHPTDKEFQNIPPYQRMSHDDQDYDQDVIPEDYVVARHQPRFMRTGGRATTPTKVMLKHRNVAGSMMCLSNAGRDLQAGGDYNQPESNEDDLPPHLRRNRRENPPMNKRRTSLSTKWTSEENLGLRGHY
EBV gp42 block – EBV gp42 inhibition | Q1HVG2 | Fluorescence polarization binding assay, mP read-out | inhibition, % (tested at 21.74 µM) | 220,000 compounds, 0.42% hits; in the data active = inhibition above about 50%
eIF4H inh – inhibitors of RNA binding by human eIF4H; Q15056; eIF4H fluorescence polarization binding assay; inhibition, % at 35 µM; 290,000 compounds, 0.94% hits; AID 2012;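 also: calls also rest on retests at 20 µM and on dose response follow-up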
PABP1 MLLE inh – blocks PAM2 peptide binding to the PABP1 MLLE domain. P11940. GST-MLLE / FITC-PAM2 fluorescence polarization. inhibition, % at 20 µM. 360,000 compounds, 0.36% hits. AID 588489; in the data active = inhibition above about 35%, passing the limit was not always enough;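 also: plate controls were DMSO wells with GST-MLLE for no effect and wells lacking GST-MLLE protein for full effect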
* = called active by the depositor; i = inactive; u = inconclusive; x = no result shown; + = active, no number; ! = not confirmed by another sample. In the library only some 1.8% were active in any assay of this set; here they are far more common. Unless noted, no rule for the calls is given here.

SMILES | PABP FP inh | MEX-5 binding | EBV gp42 block | eIF4H inh | PABP1 MLLE inh
COC(=O)c1ccc2c(=O)n(NC(C)=O)c(=S)[nH]c2c1 | i | -3 | 1 | -3 | 21
Cc1ccc(C(=O)N/C(=C\c2cn(C)c3ccccc23)C(=O)NCCCN2CCOCC2)cc1 | i | 1 | x | -5 | -12
N#CC1=C(N)C(C#N)(C#N)C(c2ccc[nH]2)C2CCCC=C12 (stereo not drawn) | u | -18 | 8 | u | -21
Brc1ccc(C2=CSC3=NCCN23)cc1 | i | -1 | 10 | -2 | -42
COc1ccc(OCCNC(=O)c2ccc3nc(C)c(N(C)Cc4ccc(NC(C)=O)cc4)n3c2)cc1 | x | x | x | x | 0
CC(=NNC(=S)N1CCN(c2ccccn2)CC1)c1nccs1 | x | x | x | x | 16
O=C1CCCC2=C1Sc1ccccc1N2 | i | -7 | 65* | 43 | 43*
Cc1cc(NCC2CCCO2)n2c(nc3ccccc32)c1C#N (stereo not drawn) | + | -1 | -23 | 61* | -4
CCCCN(C)C(=O)c1ccc(Nc2nc(C(N)Cc3ccc(C(F)(F)F)cc3)cs2)nc1 (stereo not drawn) | x | x | x | x | -8
CC(=O)c1cc(O)c2ccccc2c1O | i | -6 | -24 | 13 | 41*
CN(Cc1ccccc1)S(=O)(=O)c1ccc(Cl)c(C(=O)N2CCOCC2)c1 | x | x | x | x | 4
N#C/C(=N\Nc1ccc(Cl)cc1)C(=O)c1ccsc1 | i | -38* | -4 | 0 | -2
CC(C)(CCC(=S)N1CCOCC1)C1CCCCC1 | i | 0 | x | -2 | 42*
COc1ccc(NC(=S)NNC(=O)Cn2nc([N+](=O)[O-])cc2C)cc1 | i | -2 | 0 | 2 | 3
COc1ccc(Cc2c(-c3ccc(C)cc3)nc3ccc(Cl)cn23)c(C)c1 | x | x | x | x | -15
O=C1N/C(=C/c2cccs2)C(=O)N1Cc1ccccc1F | i | -1 | -19 | 7 | -9
c1cc2c3c(cccc3c1)C(N1CCOCC1)=N2 | + | -19 | 34 | 58 | 33
COc1ccccc1N1CCN(C2=Nc3cccc4cccc2c34)CC1 | i | -8 | 7 | 25 | -56
COc1ccc(-c2ccc(/C=C3/C(=N)N4C(C)=CSC4=NC3=O)o2)c([N+](=O)[O-])c1 | + | 0 | -9 | 91* | 49
Cn1c(SCC(=O)c2ccc(O)c(O)c2)nnc1-c1cccs1 | + | -3 | -4 | 50* | 7
COc1ccc(OC2(C)CCN(Cc3ccc(-c4ccccc4)o3)C2)cc1 (stereo not drawn) | x | x | x | x | -19
Cc1cccc(-c2n[nH]c(=S)n2/N=C/C=C/c2ccco2)c1 | + | 3 | 1 | 85* | -4
CCN=c1scc(C)n1/N=C/c1ccc(O)c(O)c1O | + | -17 | -6 | 82* | 20
O=C(O)c1cc(-c2ccc(/C=C3/SC(=S)N(Cc4ccccc4)C3=O)o2)ccc1Cl | + | x | -105 | 86* | i
CCN(CC)c1ccc(SS(=O)(=O)O)cc1 | i | -4 | -24 | 42 | 43*!
SMILES | PABP FP inh | MEX-5 binding | EBV gp42 block | eIF4H inh | PABP1 MLLE inh
Cc1cc2c(cc1C)NC(c1c(C)n(C)n(-c3ccccc3)c1=O)C1=C(CC(C)(C)CC1=O)N2 (stereo not drawn) | u | -9 | 85* | u | 83
COc1cccc(C2C3CN(C)CC=C3C(C#N)=C(N)C2(C#N)C#N)c1OC (stereo not drawn) | i | -67* | 78* | 122 | 84
COC(=O)c1ccc(NC(c2ccc(Cl)cc2)P(=O)(OC)OC)cc1 (stereo not drawn) | + | 2 | -10 | 80* | -3
O=C(Nc1nc(=O)c2ccccc2s1)c1ccc(F)cc1 | i | 0 | -13 | -3 | 38*
Cc1ccc2nc3c(cc(C#N)c(=O)n3CC3CCCO3)c(=O)n2c1 (stereo not drawn) | + | x | 11 | 32* | x
Cc1csc(NC(=O)c2ccc(C(=O)Nc3nc(C)cs3)cc2)n1 | + | 1 | -19 | u | x
NC(CO)(CO)COCc1ccccc1 | + | 1 | -16 | 68 | 10
COc1cc2cc3c(N)c(C(=O)NCc4ccco4)sc3nc2cc1OC | + | -1 | 3 | 82* | 4
CC(=O)Oc1oc(-c2ccccc2)nc1C=Nc1ccc(N(C)C)cc1 | i | -33* | -24 | 46 | -21
O=c1c2cc(Cl)ccc2[nH]c(=S)n1Cc1ccco1 | i | 2 | 1 | 10 | -75
CCCCNC(=S)NNC(=O)c1csc(C)c1 | + | 0 | -11 | + | -18
COc1ccc(NC(=O)c2cc3c(s2)CCC3)cc1S(=O)(=O)N1CCOCC1 | i | 1 | -12 | 100* | -3
C=CCNC(=O)CSc1nnc(-c2ccccn2)n1Cc1ccccc1 | + | 1 | -4 | u | 5
N#C/C(=C\c1ccc(OC(=O)c2ccc(Cl)s2)cc1)c1nc2ccccc2[nH]1 | + | u | 20 | 51* | 16
CC1(Cc2ccccc2Cl)C(=O)Nc2c(Cl)ccc(Cl)c21 (stereo not drawn) | x | x | x | x | -18
Cc1nc(N2CCN(S(=O)(=O)c3cccs3)CC2)c2c(-c3ccccc3)c(C)sc2n1 | x | x | x | x | 14
CCOC(=O)N1C2c3ccccc3C(c3ccccc32)N1C(=O)OCC | x | x | x | x | 8
COCCOC(=O)C1=C(C)NC(=O)NC1c1c(Cl)nc2ccccn2c1=O (stereo not drawn) | i | -1 | 3 | 32 | 41*
Cc1ccc(-c2cc3nc(-c4ccccc4)cc(NCCCO)n3n2)cc1 | x | x | x | x | -56
CCOC(=O)c1[nH]c2ccccc2c1NC(=O)NC(C)C | i | 0 | -13 | -3 | -3
O=C(/C=C/c1cccs1)c1cc(Cl)ccc1O | i | 1 | -7 | -8 | 16
CO[C@H](C(=O)N(C)C[C@@H]1OCc2ccccc2-c2c(n(C)c3ccccc23)C(=O)N([C@H](C)CO)C[C@@H]1C)c1ccccc1 | x | x | x | x | 6
COC(=O)N/N=C/c1ccc([N+](=O)[O-])s1 | i | 0 | -3 | u | -9
CN1CCN(c2ccc3sc(-n4ccc5ccccc54)nc3c2)CC1 | x | x | x | x | -80
CCOc1ccc(NC(=O)c2cc3ccccc3cc2O)cc1 | + | -1 | 8 | 98* | 15
Cc1ccc2c(c1)NC(c1cccs1)C1=C(CC(C)(C)CC1=O)N2 (stereo not drawn) | + | 2 | -14 | 86* | 6
O=c1c2ccccc2ncn1CCCSc1ccccc1 | + | -2 | -3 | 106* | -2
CN[C@H]1C[C@H]2c3[nH]c4ccc(-c5ccc(OC)cc5)cc4c3CCN2C(=O)[C@H]1[C@H](C)O | x | x | x | x | -27
O=C(NNC(=O)C1CCC1)c1ccc(F)cc1 | x | x | x | x | -6
COCCCN1C(=O)C(CC(=O)NCc2ccco2)CC(C(=O)N(C(C)C)C(C)C)=C1C (stereo not drawn) | x | x | x | x | 12
